24 compounds from PubChem BioAssay (NCATS) can be followed below.

Unmarked numbers belong to inactive results. Inconclusive results are not listed. Activity calls are given as the source filed them. Unless noted, calls follow the shape of the dose curve; as a rule, active = well fitted curve in the direction sought with a large enough effect; inconclusive = small, poorly fitted or top-dose-only effect, or another doubt; inactive = no such curve, though single readings can be large; an effect the other way counts as inactive or inconclusive.

In experiment [1] the target is T1, Hexokinase-4 (Homo sapiens) + Glucokinase regulatory protein (Homo sapiens) (UniProt P35557+Q14397). Briefly: qHTS assay for inhibitors of recombinant human GCK-GKRP interaction: ADP-Glo assay (AID 743206).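 Also: plate controls were DMSO plus enzyme for no effect and no enzyme for full effect.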 Summed up: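 Pin-transferred compounds meet a 15 nM GST-GCK/15 nM FLAG-GKRP/2 uM S6P mix (dispense concentrations). ATP is then added to 0.4 mM final with 5 mM glucose, and the reaction runs 60 min at room temperature. ADP is quantified luminescently.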
For orientation: In qHTS, concentration-response curves come from the screen itself.

Experiment [2] deals with T1, Hexokinase-4 (Homo sapiens) + Glucokinase regulatory protein (Homo sapiens). The experiment is described as follows: qHTS assay for inhibitors of recombinant human GCK-GKRP interaction: HTRF assay (AID 743207).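 Also: 0% = DMSO with GCK present and -100% = DMSO wells lacking GCK.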 Summed up:
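GST-GCK and FLAG-GKRP (5 nM each) were combined with 2 uM S6P in pH 7.1 Hepes/MgCl2/KCl/DTT buffer, then compound and anti-FLAG XL665/anti-GST K antibodies were added. After 60 min at room temperature, HTRF 665/615 nm emission was read.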

Experiment [3] is described as follows: qHTS Assay for Identifying Gametocytocidal Compounds (AID 743244). Also: potency is read from the fitted curve at half-maximal effect.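 As to max response: % is scaled to controls: 0 for no effect and ±100 for the full control effect; actives lower the fluorescent signal which means gametocytes are killed.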 The settings on record: P. falciparum 3D7 stage III-V gametocytes, alamarBlue, 72 h; max response: hits give low values. In outline: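 Fluorescence at Ex 525/Em 598 nm, recorded 24 h after alamarBlue addition, reports residual metabolic activity of 3D7 gametocytes (stages III–V) following 72 h compound exposure at 37 °C, 5% CO2.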

Experiment [4] in a line: qHTS assay for measurement of the activity of small molecule inhibitors on Zika virus induced Caspase-3 activity in human iPSC derived neural progenitor cells (hNPCs) (AID 1224857). Also: % of control where 0% means no effect; nearly all actives have a fitted effect of over 65% in size. In outline: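 Zika virus (2 FFU/cell) infection of human iPSC-derived NPCs, 6 h, following 1 h compound preincubation. Read-out: Caspase-Glo 3/7 luminescence.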
Experiment [5] in a line: qHTS assay for measurement of the activity of small molecule inhibitors on Zika virus induced Caspase-3 activity in human astrocytoma cells (AID 1224859).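 Also: plate controls were ZIKV-infected untreated cells for no effect and uninfected cells for full effect.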 In outline: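 Caspase activation in ZIKV-infected SNB-19 cells (2 FFU/cell, 6 h) measured by Caspase-Glo 3/7 luminescence after 30 min RT; compound pre-incubated 1 h; normalised to uninfected and infected controls.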
Experiment [6] in a line: Natriuretic polypeptide receptor (hNpr1) antagonism - Pilot counterscreen GloSensor control cell line (AID 1347045; calls by dose curve; also: series mostly up to about 38 µM; % is scaled to controls: 0 for no effect and ±100 for the full control effect). Summed up: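 Control counterscreen: luciferase cGMP-biosensor HEK293 cells (no Npr1) received compound for 30 min at room temperature after GloSensor substrate loading. Luminescence was measured before and 20 min after soluble guanylyl cyclase activation by 50 uM nitroprusside.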
(In general: A counterscreen serves to expose hits that act by an unwanted route or on another target.)

Experiment [7] deals with Atrial natriuretic peptide receptor 1 (Homo sapiens) (UniProt P16066). The experiment is described as follows: Natriuretic polypeptide receptor (hNpr1) antagonism - Pilot screen (AID 1347049; calls by dose curve;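 also: agonist-evoked cGMP luminescence read 20 min after hNppA addition; series mostly up to about 58 µM; % is scaled to controls: 0 for no effect and ±100 for the full control effect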). In outline: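 cGMP-sensor HEK293/hNpr1 cells, 1500/well, plated overnight at 37C. 2% GloSensor reagent, 2 h RT. Compound (23 nL pin transfer) 30 min RT, baseline luminescence pre-read. 0.1 nM hNppA, 20 min RT, post-read.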

Experiment [8] addresses Atrial natriuretic peptide receptor 2 (Homo sapiens) (UniProt P20594). The experiment is described as follows: Natriuretic polypeptide receptor (hNpr2) antagonism - Pilot subtype selectivity assay (AID 1347050; calls by dose curve; also: % is scaled to controls: 0 for no effect and ±100 for the full control effect). Summed up: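 Luminescence from a genetically encoded cGMP luciferase biosensor in hNpr2-expressing HEK293 cells is read before and 20 min after adding 1 nM hNppC. Test compounds, in interplate 1:5 titrations, are added 30-50 min ahead of the agonist.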

A short description of experiment [9]: NS1 protein of Zika virus - qHTS assay to identify small molecule inhibitors in human HEK 293 cells (AID 1347053).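 Also: series mostly up to about 46 µM; plate controls were infected untreated cells for no effect and uninfected cells for full effect; nearly all actives have a fitted effect of over 55% in size.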 Summed up: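 In this cell-based screen, HEK 293 cultures received compound for one hour before Zika MR766 at MOI = 0.5. NS1 was quantified 24 hours later by TR-FRET, normalized to virus-free wells and infected wells.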

T1 sequence (P35557 whole entry, looked up): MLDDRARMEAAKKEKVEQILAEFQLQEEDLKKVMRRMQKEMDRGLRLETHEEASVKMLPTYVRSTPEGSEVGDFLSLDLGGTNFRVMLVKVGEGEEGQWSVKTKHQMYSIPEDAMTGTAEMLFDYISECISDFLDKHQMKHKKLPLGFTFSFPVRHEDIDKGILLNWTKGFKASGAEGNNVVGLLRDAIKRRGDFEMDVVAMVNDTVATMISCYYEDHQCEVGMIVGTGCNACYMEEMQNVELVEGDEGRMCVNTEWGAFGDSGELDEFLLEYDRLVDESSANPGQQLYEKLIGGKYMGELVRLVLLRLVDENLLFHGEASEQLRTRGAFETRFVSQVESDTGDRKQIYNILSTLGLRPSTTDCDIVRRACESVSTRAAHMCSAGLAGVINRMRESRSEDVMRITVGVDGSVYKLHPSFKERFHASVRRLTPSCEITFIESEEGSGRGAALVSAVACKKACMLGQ
T1 sequence (Q14397 whole entry, looked up): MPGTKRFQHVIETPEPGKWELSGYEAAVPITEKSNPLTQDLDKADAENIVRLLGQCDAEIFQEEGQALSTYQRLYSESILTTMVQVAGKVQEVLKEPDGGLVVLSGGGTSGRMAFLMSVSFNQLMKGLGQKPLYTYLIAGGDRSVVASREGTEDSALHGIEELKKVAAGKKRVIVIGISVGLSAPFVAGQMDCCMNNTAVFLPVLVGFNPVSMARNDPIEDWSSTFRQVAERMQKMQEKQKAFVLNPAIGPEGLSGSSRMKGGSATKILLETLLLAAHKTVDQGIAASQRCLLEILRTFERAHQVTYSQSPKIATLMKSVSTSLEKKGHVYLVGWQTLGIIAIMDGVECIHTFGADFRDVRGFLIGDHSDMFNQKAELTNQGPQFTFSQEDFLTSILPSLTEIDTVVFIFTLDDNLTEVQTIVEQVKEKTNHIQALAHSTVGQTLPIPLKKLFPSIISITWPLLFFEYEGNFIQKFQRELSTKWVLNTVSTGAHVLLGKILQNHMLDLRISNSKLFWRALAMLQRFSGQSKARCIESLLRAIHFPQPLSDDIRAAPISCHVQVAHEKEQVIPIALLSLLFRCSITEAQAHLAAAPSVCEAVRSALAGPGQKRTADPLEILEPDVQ
Chain of Atrial natriuretic peptide receptor 2 (Homo sapiens) (P20594 whole entry, looked up): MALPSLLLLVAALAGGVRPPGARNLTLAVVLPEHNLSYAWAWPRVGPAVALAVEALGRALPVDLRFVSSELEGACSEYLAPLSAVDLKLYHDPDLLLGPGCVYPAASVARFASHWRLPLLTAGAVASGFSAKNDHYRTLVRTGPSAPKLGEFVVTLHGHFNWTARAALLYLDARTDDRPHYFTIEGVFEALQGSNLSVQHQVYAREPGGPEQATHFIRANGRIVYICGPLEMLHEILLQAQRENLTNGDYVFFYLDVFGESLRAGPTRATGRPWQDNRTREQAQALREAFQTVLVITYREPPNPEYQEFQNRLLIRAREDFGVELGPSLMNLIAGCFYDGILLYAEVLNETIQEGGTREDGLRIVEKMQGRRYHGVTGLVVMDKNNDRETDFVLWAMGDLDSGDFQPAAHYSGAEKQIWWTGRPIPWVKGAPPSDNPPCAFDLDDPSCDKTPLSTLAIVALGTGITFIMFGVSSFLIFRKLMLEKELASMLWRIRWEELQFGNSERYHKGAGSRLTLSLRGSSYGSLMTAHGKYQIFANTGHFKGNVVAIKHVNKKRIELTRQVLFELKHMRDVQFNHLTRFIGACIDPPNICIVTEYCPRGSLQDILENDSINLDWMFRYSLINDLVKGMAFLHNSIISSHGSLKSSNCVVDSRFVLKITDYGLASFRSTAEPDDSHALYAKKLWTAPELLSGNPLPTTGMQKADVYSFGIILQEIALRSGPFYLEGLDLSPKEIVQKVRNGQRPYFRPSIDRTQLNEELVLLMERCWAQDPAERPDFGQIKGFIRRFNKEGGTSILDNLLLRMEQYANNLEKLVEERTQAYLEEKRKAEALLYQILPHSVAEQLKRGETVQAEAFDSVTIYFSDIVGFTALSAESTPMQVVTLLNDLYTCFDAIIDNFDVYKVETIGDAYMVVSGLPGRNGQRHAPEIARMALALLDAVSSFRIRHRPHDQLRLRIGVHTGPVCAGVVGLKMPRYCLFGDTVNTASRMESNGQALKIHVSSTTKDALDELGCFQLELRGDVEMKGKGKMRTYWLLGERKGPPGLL
Chain of Atrial natriuretic peptide receptor 1 (Homo sapiens) (P16066 whole entry, looked up): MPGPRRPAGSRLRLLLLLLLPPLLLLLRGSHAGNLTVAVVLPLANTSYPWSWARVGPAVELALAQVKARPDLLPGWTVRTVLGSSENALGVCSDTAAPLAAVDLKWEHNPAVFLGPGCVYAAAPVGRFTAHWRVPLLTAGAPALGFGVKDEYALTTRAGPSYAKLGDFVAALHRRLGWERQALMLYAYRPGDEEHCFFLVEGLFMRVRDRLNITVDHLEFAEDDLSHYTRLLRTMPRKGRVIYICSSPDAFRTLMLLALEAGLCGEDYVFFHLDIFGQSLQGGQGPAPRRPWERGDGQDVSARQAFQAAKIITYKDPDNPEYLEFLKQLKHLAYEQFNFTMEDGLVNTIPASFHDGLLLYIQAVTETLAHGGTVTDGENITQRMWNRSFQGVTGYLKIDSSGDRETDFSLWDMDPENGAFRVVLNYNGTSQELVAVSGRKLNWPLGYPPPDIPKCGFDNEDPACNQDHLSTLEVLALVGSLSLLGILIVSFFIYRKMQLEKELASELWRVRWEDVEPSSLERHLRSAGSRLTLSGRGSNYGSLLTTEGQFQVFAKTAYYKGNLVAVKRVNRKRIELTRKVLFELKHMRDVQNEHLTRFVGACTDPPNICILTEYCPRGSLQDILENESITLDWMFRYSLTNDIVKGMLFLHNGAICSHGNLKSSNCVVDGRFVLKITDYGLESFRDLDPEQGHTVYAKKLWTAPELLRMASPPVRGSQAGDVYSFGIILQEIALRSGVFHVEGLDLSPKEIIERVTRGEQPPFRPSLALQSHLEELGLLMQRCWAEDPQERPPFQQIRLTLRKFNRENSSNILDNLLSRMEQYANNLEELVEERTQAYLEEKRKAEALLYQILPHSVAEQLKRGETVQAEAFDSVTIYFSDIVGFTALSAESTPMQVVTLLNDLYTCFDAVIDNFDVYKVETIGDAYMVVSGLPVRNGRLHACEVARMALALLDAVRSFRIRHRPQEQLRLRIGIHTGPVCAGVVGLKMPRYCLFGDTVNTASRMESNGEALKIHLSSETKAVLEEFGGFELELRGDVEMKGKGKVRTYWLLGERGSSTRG

On to `COC(=O)C(C)(N)Cc1ccc(O)cc1` (stereo unspecified), for which the Potency entry in experiment [1], in [2], in experiment [4], in experiment [5], in experiment [6] and in [7] was “inactive” each time. Besides, the Potency entry in experiment [8] and in experiment [9] was “inactive” in each case. In addition, the max response in experiment [3] was 7.17%.

Take `CC(C)(C)NCC(O)COc1cccc2[nH]c(=O)[nH]c12` (stereo unspecified): the Potency entry in [1], in experiment [2], in experiment [4], in [5], in experiment [6] and in experiment [7] was “inactive” in each case. Moreover, the Potency entry in [8] and in [9] was “inactive” throughout. Further, the max response in experiment [3] is 25.5%.

As to `COCc1nc2c([nH]1)c(=O)n(C)c(=O)n2CC(C)C`, the Potency entry in experiment [1], in [2], in [4], in experiment [5], in experiment [6] and in experiment [7] was “inactive” in each case. Also, the Potency result in experiment [8] and in experiment [9] was “inactive” in each case. The max response in experiment [3] is 28.7%.

Turning to `Oc1cc(O)c2c(c1)O[C@H](c1ccc(O)c(O)c1)[C@@H](O)C2`, the Potency result in [1], in [2], in experiment [4], in experiment [5], in experiment [6] and in experiment [7] was “inactive” in each case. For the same compound, the Potency result in [8] and in experiment [9] was “inactive” throughout. The max response in experiment [3] was -4.64%.

For the compound `O=C(O)c1ccccc1Nc1ccccc1`, the Potency result in [1], in experiment [2], in experiment [4], in [5], in [6] and in [7] was “inactive” in each case. Further, the Potency result in experiment [8] and in [9] was “inactive” throughout. Further, the max response in experiment [3] was 4.62%.

For `NC(N)=NC(N)=Nc1cccc(Cl)c1`, the Potency entry in experiment [1], in [2], in experiment [4], in experiment [5], in [6] and in [7] was “inactive” throughout. Besides, the Potency result in experiment [8] and in [9] was “inactive” throughout. Moreover, the max response in experiment [3] is 35.4%.

For `CC(N)(C(=O)O)c1ccc(C(=O)O)cc1` (stereo unspecified), the Potency entry in [1], in experiment [2], in experiment [4], in [5], in experiment [6] and in experiment [7] was “inactive” each time. Further, the Potency result in experiment [8] and in experiment [9] was “inactive” in each case. For the same compound, in [3], the max response is 12%.

Regarding `NCCNS(=O)(=O)c1cccc2c(Cl)cccc12`, the Potency result in experiment [1], in experiment [2], in [4], in experiment [5], in experiment [6] and in [7] was “inactive” throughout. Moreover, the Potency entry in experiment [8] and in experiment [9] was “inactive” in each case. In addition, in experiment [3], the Potency was 3.16 µM (active).

Take `C[C@@H](NCCc1ccc(O)cc1)[C@@H](O)c1ccc(O)cc1`: the Potency result in [1], in [2], in experiment [4], in [5], in experiment [6] and in [7] was “inactive” each time. The Potency entry in [8] and in experiment [9] was “inactive” each time. For the same compound, the max response in [3] is 2.62%.

In the case of `COc1cc(/C=C(\C#N)C(=O)c2ccc(O)c(O)c2)cc(I)c1O`, the Potency result in experiment [1], in experiment [2], in experiment [4], in experiment [5], in experiment [6] and in [7] was “inactive” throughout. For the same compound, the Potency result in [8] and in experiment [9] was “inactive” each time. Also, in experiment [3], the max response was 9.56%.

On to `Nc1ccc2c3c(cccc13)C(=O)NC2=O`, for which the Potency entry in [1], in experiment [2], in experiment [4], in experiment [5], in experiment [6] and in experiment [7] was “inactive” in each case. For the same compound, the Potency entry in experiment [8] and in experiment [9] was “inactive” each time. Moreover, in [3], the max response was 4.5%.

With `CC(=O)N[C@@H](Cc1c[nH]c2ccccc12)C(=O)OCc1cc(C(F)(F)F)cc(C(F)(F)F)c1`, the Potency entry in [1], in [2], in experiment [4], in experiment [5], in experiment [6] and in [7] was “inactive” throughout. The Potency entry in experiment [8] and in [9] was “inactive” throughout. In addition, the max response in experiment [3] was 12%.

Take `CNCCNS(=O)(=O)c1cccc2cnccc12`: the Potency entry in experiment [1], in [2], in [4], in experiment [5], in experiment [6] and in [7] was “inactive” each time. Also, the Potency entry in experiment [8] and in experiment [9] was “inactive” in each case. Besides, the max response in [3] was 18.9%.

On to `O=C(O)C1CN(CCCP(=O)(O)O)CCN1` (stereo unspecified), for which the Potency entry in [1], in experiment [2], in experiment [4], in experiment [5], in [6] and in experiment [7] was “inactive” in each case. The Potency entry in [8] and in experiment [9] was “inactive” throughout. Moreover, the max response in experiment [3] is -7.29%.

On to `O=[N+]([O-])c1cccc2c(Br)[nH]nc12`, for which the Potency entry in experiment [1], in [2], in experiment [4], in [5], in [6] and in [7] was “inactive” in each case. Besides, the Potency entry in [8] and in [9] was “inactive” each time. Besides, the max response in [3] was -25.7%.

With `COC(=O)C(N)Cc1ccc(Cl)cc1` (stereo unspecified), the Potency entry in experiment [1], in experiment [2], in experiment [4], in [5], in experiment [6] and in experiment [7] was “inactive” in each case. For the same compound, the Potency result in experiment [8] and in experiment [9] was “inactive” throughout. Also, the max response in experiment [3] is 4.72%.

For the compound `O=C(O)/C(=C/c1c(C(=O)O)[nH]c2cc(Cl)cc(Cl)c12)c1ccccc1`, the Potency result in [1], in experiment [2], in experiment [4], in experiment [5], in [6] and in experiment [7] was “inactive” each time. For the same compound, the Potency entry in experiment [8] and in experiment [9] was “inactive” throughout. The max response in experiment [3] was 2.21%.

`CNC(=O)c1cc2c(cn1)[nH]c1ccccc12`: the Potency entry in experiment [1], in experiment [2], in [4], in [5], in experiment [6] and in experiment [7] was “inactive” throughout. Besides, the Potency entry in experiment [8] and in experiment [9] was “inactive” throughout. Also, the max response in experiment [3] is 10.2%.

With `c1ccc2c(c1)CCC[C@H]2Nc1nc2ccccc2[nH]1`, the Potency result in experiment [1], in experiment [2], in experiment [4], in experiment [5], in experiment [6] and in [7] was “inactive” each time. The Potency entry in [8] and in experiment [9] was “inactive” each time. Further, in experiment [3], the max response was 12.6%.

As for `O=c1cc(-c2ccccc2F)[nH]c2cc3c(cc12)OCO3`, the Potency result in experiment [1], in experiment [2], in [4], in experiment [5], in [6] and in experiment [7] was “inactive” in each case. Moreover, the Potency entry in experiment [8] and in experiment [9] was “inactive” each time. In addition, the max response in [3] is 15.8%.

For `Nc1ccc(CCNc2ncnc3c2ncn3C2OC(CO)C(O)C2O)cc1` (stereo unspecified), the Potency entry in experiment [1], in experiment [2], in [4], in experiment [5], in [6] and in experiment [7] was “inactive” each time. In addition, the Potency entry in experiment [8] and in [9] was “inactive” throughout. Besides, the max response in experiment [3] is 12.3%.

`CCCCOc1cc(CC2CNC(=O)N2)ccc1OC` (stereo unspecified): the Potency entry in experiment [1], in experiment [2], in experiment [4], in [5], in experiment [6] and in experiment [7] was “inactive” in each case. Also, the Potency result in experiment [8] and in experiment [9] was “inactive” throughout. Further, the max response in [3] was 22.4%.

For `C[N+](C)(C)CC=O`, the Potency entry in [1], in experiment [2], in [4], in experiment [5], in [6] and in [7] was “inactive” throughout. The Potency result in [8] and in experiment [9] was “inactive” each time. In addition, the max response in [3] was 21.1%.

Take `CC(N)=O`: the Potency entry in [1], in [2], in experiment [4], in [5], in experiment [6] and in experiment [7] was “inactive” each time. Further, the Potency result in experiment [8] and in experiment [9] was “inactive” throughout. The max response in [3] is 12.7%.
